According to ChEMBL document CHEMBL1961873, “Compounds: GSK PKIS; Assays: Nanosyn kinase panel” (2012):
“And” between values parts separate entries of the source, which are not always exact repeats. Equal entries are not always repeated.

What was measured:
[1] = molecular target: Tyrosine-protein kinase SYK (Homo sapiens) (UniProt P43405); details: at 1 µM
[2] = molecular target: T1, Tyrosine-protein kinase Tec (Homo sapiens) (UniProt P42680); details: at 0.1 µM
T1 sequence (whole entry): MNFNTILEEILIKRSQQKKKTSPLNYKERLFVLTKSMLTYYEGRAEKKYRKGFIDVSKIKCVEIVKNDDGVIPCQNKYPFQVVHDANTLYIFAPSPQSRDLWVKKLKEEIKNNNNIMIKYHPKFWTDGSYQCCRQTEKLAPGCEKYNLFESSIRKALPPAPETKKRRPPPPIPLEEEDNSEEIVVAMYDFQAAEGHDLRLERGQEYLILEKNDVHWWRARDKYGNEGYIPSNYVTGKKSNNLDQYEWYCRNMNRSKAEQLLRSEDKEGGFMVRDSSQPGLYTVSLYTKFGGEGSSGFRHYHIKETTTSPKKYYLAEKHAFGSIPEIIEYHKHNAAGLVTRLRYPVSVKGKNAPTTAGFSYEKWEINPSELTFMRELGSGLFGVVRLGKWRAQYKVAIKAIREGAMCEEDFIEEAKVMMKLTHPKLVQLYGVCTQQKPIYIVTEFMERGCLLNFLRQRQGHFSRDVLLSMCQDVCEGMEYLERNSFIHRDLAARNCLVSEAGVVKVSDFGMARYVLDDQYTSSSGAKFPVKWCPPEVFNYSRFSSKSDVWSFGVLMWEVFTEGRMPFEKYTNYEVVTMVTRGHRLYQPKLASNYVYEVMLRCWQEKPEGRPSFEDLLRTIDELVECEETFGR

[3] = molecular target: T1, Tyrosine-protein kinase Tec (Homo sapiens); details: at 1 µM
[4] = molecular target: Angiopoietin-1 receptor (Homo sapiens) (UniProt Q02763); details: at 0.1 µM
Chain of Angiopoietin-1 receptor (Homo sapiens) (Q02763 whole entry): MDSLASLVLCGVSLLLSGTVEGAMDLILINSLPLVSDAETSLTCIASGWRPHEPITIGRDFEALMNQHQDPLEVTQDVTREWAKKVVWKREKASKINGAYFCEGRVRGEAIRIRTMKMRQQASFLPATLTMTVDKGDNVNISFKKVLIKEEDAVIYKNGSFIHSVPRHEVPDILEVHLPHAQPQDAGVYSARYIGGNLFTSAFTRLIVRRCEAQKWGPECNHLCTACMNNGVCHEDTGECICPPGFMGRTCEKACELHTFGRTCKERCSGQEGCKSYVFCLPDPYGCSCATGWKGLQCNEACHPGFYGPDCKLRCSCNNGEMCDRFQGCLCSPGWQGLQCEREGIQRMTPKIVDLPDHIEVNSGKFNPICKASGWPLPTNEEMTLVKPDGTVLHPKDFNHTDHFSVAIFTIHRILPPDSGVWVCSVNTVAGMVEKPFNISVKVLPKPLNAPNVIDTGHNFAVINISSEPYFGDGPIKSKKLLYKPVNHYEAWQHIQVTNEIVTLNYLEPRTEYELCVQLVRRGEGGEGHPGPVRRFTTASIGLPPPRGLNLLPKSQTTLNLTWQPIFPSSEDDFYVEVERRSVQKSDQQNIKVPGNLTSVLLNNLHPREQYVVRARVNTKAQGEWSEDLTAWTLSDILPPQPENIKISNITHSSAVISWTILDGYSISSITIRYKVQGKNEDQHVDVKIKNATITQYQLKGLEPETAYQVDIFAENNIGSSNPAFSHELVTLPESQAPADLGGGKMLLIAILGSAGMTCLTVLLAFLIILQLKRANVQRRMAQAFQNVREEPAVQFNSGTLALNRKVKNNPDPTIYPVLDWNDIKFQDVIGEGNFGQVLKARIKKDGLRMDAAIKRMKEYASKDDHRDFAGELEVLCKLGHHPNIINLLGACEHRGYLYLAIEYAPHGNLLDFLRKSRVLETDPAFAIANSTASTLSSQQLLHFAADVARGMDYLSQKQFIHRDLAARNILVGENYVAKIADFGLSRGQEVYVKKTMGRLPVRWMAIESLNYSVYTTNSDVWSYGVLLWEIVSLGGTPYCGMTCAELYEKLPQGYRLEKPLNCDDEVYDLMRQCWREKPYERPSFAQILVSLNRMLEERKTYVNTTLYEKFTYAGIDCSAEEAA

[5] = molecular target: Angiopoietin-1 receptor (Homo sapiens) (UniProt Q02763); details: at 1 µM
[6] = molecular target: T2, Non-receptor tyrosine-protein kinase TNK1 (Homo sapiens) (UniProt Q13470); details: at 0.1 µM
T2 sequence (whole entry): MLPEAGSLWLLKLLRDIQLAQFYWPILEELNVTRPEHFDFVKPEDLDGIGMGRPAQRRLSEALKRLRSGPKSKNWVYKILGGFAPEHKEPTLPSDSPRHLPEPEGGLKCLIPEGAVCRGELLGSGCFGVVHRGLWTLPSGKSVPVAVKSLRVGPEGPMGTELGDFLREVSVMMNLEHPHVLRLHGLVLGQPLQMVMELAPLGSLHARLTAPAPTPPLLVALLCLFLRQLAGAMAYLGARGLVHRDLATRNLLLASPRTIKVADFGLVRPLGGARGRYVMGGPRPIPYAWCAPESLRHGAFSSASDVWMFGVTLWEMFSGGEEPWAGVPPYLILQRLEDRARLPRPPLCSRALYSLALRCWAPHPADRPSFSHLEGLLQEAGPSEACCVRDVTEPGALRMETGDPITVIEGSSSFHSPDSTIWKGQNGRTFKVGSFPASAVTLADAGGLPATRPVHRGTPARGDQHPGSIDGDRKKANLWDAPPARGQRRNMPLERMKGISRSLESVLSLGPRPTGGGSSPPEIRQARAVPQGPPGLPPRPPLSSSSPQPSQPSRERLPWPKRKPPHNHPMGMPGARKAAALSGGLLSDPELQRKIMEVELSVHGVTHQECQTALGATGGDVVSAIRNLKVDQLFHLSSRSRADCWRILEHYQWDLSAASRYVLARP

[7] = molecular target: T2, Non-receptor tyrosine-protein kinase TNK1 (Homo sapiens); details: at 1 µM
[8] = molecular target: Activated CDC42 kinase 1 (Homo sapiens) (UniProt Q07912); details: at 0.1 µM
[9] = molecular target: Activated CDC42 kinase 1 (Homo sapiens) (UniProt Q07912); details: at 1 µM
[10] = molecular target: High affinity nerve growth factor receptor (Homo sapiens) (UniProt P04629); details: at 0.1 µM
Chain of High affinity nerve growth factor receptor (Homo sapiens) (P04629 33-796 limits assumed): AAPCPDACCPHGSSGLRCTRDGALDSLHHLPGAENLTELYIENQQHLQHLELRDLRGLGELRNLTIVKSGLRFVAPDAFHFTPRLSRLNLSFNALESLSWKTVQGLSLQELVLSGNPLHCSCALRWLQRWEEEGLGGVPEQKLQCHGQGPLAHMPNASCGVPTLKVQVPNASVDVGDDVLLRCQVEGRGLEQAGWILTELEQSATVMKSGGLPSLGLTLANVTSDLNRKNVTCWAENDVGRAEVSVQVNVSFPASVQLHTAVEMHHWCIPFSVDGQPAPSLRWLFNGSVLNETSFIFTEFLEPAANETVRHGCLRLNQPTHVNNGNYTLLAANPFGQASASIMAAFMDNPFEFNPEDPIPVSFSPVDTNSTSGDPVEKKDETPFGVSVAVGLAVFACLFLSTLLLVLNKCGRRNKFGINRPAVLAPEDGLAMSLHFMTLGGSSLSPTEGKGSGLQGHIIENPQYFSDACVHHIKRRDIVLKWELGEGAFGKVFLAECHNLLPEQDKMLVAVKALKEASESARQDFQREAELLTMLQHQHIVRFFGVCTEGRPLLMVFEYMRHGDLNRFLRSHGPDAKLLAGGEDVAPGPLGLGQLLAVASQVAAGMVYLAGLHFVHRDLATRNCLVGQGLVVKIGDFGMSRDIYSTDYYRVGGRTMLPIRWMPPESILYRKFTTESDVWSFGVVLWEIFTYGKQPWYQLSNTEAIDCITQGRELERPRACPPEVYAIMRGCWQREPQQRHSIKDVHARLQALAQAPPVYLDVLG

[11] = molecular target: High affinity nerve growth factor receptor (Homo sapiens) (UniProt P04629); details: at 1 µM
[12] = molecular target: BDNF/NT-3 growth factors receptor (Homo sapiens) (UniProt Q16620); details: at 0.1 µM
Chain of BDNF/NT-3 growth factors receptor (Homo sapiens) (Q16620 32-822 limits assumed): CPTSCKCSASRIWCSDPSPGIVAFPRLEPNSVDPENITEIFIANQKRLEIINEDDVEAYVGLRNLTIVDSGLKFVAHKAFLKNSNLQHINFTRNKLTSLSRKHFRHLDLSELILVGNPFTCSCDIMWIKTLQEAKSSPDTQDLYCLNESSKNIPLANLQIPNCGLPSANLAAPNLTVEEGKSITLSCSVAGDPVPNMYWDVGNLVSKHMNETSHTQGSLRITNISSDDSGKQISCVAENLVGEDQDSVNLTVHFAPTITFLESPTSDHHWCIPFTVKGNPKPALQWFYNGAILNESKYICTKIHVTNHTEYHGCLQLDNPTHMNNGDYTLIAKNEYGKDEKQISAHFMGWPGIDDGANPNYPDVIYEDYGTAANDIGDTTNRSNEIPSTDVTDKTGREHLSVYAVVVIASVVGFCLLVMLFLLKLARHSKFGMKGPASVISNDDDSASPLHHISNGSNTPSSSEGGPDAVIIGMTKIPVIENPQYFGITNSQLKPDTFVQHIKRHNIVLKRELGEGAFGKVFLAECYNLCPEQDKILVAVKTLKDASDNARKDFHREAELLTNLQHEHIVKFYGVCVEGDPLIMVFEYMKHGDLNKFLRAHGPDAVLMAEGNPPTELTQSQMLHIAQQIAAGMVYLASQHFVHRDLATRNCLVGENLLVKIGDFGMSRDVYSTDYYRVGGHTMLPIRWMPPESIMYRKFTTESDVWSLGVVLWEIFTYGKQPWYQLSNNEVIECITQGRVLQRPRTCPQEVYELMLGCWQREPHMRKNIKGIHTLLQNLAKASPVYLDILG

[13] = molecular target: BDNF/NT-3 growth factors receptor (Homo sapiens) (UniProt Q16620); details: at 1 µM
[14] = molecular target: NT-3 growth factor receptor (Homo sapiens) (UniProt Q16288); details: at 0.1 µM
Chain of NT-3 growth factor receptor (Homo sapiens) (Q16288 32-839 limits assumed): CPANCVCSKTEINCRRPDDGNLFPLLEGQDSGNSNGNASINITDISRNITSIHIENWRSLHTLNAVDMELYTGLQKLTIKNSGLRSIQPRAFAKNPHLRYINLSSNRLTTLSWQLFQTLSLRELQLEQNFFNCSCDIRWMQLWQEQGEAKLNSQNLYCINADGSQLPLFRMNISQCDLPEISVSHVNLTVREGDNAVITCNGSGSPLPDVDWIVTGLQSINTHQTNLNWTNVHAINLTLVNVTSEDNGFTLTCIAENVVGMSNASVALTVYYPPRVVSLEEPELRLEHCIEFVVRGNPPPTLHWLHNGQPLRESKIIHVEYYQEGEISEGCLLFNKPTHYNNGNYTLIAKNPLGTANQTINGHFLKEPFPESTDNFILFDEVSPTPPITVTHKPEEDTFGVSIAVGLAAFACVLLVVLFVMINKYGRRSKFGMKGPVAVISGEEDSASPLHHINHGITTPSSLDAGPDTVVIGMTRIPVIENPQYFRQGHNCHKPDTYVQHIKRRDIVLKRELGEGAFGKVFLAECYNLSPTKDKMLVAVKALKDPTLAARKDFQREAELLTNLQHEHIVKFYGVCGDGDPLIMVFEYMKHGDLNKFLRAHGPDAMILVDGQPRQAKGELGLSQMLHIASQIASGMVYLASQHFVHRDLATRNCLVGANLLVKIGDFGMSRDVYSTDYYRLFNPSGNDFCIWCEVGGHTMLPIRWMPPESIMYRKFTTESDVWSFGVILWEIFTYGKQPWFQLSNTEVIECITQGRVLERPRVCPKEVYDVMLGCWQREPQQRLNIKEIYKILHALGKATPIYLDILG

[15] = molecular target: NT-3 growth factor receptor (Homo sapiens) (UniProt Q16288); details: at 1 µM
[16] = molecular target: T3, Tyrosine-protein kinase TXK (Homo sapiens) (UniProt P42681); details: at 0.1 µM
T3 sequence (whole entry): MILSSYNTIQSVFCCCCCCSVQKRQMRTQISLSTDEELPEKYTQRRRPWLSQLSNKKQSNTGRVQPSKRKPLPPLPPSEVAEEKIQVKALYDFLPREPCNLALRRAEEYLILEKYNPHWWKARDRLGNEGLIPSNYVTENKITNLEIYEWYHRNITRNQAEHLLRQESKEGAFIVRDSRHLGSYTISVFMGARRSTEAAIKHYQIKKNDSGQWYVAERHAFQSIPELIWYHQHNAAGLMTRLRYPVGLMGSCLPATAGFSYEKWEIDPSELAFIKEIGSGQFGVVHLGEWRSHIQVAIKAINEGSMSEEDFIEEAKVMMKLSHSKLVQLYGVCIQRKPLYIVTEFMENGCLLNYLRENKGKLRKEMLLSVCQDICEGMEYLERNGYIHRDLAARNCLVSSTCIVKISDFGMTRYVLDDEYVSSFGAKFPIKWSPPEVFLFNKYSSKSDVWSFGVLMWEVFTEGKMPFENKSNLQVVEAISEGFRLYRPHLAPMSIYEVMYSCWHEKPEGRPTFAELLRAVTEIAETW

[17] = molecular target: T3, Tyrosine-protein kinase TXK (Homo sapiens); details: at 1 µM
[18] = molecular target: Non-receptor tyrosine-protein kinase TYK2 (Homo sapiens) (UniProt P29597); details: at 0.1 µM;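 also: each value is a mean of the inhibition readings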
Chain of Non-receptor tyrosine-protein kinase TYK2 (Homo sapiens) (P29597 whole entry): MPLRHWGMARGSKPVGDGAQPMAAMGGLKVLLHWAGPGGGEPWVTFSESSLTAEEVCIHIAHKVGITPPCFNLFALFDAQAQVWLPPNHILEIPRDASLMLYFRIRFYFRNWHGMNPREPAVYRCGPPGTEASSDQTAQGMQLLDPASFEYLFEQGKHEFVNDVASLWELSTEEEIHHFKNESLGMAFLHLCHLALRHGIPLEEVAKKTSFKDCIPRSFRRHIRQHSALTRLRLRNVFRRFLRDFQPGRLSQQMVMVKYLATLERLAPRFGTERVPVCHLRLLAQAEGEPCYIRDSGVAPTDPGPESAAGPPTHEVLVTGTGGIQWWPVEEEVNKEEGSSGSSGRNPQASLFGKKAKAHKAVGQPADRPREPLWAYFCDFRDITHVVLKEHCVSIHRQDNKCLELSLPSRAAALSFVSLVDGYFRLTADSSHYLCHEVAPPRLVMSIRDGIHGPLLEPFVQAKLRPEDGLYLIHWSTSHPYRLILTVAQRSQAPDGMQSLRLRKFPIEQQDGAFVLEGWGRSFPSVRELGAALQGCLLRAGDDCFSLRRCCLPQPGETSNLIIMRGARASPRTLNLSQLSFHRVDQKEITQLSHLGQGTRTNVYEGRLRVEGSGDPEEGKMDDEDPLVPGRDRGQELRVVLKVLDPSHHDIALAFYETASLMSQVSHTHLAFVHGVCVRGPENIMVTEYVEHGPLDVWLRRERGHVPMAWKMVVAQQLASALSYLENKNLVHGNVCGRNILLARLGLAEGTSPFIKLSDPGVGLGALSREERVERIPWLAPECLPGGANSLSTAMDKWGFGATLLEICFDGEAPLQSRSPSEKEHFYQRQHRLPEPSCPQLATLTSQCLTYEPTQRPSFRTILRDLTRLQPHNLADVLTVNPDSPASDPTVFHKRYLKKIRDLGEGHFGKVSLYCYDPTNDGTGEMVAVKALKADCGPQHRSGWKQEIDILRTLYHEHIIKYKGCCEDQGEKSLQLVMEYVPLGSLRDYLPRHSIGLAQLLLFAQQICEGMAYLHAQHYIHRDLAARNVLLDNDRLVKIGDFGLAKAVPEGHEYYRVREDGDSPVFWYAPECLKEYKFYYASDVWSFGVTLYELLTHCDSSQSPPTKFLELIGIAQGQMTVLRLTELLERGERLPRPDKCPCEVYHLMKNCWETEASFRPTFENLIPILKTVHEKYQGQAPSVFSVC

[19] = molecular target: T4, Dual specificity protein kinase TTK (Homo sapiens) (UniProt P33981); details: at 1 µM;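 also: reported figures are mean TTK inhibition at 1 µM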
T4 sequence (whole entry): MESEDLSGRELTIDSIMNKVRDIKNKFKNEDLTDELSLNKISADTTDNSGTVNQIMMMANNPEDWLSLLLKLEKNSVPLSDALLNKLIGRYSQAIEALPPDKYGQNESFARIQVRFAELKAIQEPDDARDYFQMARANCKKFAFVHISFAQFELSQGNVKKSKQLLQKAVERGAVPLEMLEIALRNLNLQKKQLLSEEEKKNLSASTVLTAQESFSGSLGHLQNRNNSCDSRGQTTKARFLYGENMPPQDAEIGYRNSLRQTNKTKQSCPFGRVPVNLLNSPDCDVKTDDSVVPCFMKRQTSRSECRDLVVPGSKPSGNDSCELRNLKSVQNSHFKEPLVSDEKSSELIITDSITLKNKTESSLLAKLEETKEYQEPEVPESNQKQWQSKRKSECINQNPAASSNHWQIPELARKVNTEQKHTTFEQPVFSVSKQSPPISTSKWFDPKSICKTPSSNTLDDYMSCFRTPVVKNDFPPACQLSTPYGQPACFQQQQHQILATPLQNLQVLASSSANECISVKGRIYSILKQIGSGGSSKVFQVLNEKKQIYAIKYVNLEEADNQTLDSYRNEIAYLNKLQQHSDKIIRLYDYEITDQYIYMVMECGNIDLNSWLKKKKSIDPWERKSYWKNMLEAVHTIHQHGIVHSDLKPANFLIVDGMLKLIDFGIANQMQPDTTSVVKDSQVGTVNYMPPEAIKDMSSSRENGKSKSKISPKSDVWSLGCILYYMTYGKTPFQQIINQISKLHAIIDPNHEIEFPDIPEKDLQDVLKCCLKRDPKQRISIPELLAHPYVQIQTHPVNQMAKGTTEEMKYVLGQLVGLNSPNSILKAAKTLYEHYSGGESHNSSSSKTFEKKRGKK

[20] = molecular target: T5, Aurora kinase A (Homo sapiens) (UniProt O14965); details: at 0.1 µM;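 also: each reported value is a mean percent inhibition of Aurora-A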
T5 sequence (whole entry): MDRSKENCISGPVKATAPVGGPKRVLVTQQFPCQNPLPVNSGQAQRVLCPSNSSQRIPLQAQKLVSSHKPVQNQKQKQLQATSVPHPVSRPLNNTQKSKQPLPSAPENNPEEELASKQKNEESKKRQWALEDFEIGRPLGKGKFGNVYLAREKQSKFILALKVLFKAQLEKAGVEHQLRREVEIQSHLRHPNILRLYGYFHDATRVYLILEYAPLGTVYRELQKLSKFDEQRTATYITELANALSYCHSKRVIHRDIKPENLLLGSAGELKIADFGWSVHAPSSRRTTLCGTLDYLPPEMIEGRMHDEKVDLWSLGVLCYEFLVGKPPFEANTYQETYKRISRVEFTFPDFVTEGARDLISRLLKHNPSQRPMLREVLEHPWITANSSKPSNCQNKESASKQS

SMILES | inhibition [1] | inhibition [2] | inhibition [3] | inhibition [4] | inhibition [5] | inhibition [6] | inhibition [7] | inhibition [8] | inhibition [9] | inhibition [10] | inhibition [11] | inhibition [12] | inhibition [13] | inhibition [14] | inhibition [15] | inhibition [16] | inhibition [17] | inhibition [18] | inhibition [19] | inhibition [20]
COc1cc(N2CCN(C(C)C)CC2)ccc1Nc1nc(Nc2cccc3ncccc23)c2cc[nH]c2n1 | -0.52% | 0.93% | -0.14% | 3.15% | 7.32% | 0.11% | 22.3% | 1.12% | 13.2% | 1.86% | 1.49% | 0.73% | 0.22% | 0.87% | 0.74% | 0.48% | 3.98% | -4.59% | 69.5% | 0.64%
Nc1nonc1-c1nc2cnccc2n1C1CC1 | -1.65% and 0.1% | 4.66% and -0.83% | 7.39% and -0.23% | 1.33% and 1.27% | 5.19% and 4.75% | 3.99% and 1.62% | 9.35% and 9.64% | 1.76% and 0.5% | 3.72% and 0.02% | 3.67% and -0.15% | 0.83% and 3.35% | 1.21% and 3.09% | 3.17% and -0.36% | 2.17% and 1.89% | 3.84% and 1.11% | 4.13% and -0.96% | 5.76% and -3.04% | -4.88% and 0.09% | 5.15% and -6.34% | 3.77% and -2.63%
CN1CCC(C(=O)Nc2n[nH]c3nc(-c4ccc(O)cc4)c(Br)cc23)CC1 | -0.04% and 0.42% | -1.21% and 2.96% | 1.24% and 2.96% | 3.01% and 5.98% | 7.84% and 7.69% | 3.57% and 0.52% | 6.51% and 6.06% | 0.92% and 0.24% | 1.76% and 1.56% | 1.13% and 2.68% | 1.2% and 2.04% | 2.51% and 1.42% | 3.32% and 2.74% | 3.04% and 2.59% | 4.91% and 0.79% | -0.5% and 4.86% | -0.68% and 3.3% | -2.31% and 0.31% | 19% and 6.37% | -1.93% and 2.95%
c1ccc(-c2n[nH]cc2-c2ccnc(-c3ccc(OCCn4ccnc4)cc3)c2)nc1 | 0.33% | 0.42% | 0.73% | 0.28% | 3.93% | -0.4% | 5.89% | -0.42% | 0.83% | 2.17% | 3.78% | 0.64% | 4.04% | 0.02% | 4.91% | 0.7% | 4.37% | 1.04% | 10.7% | 1.14%
c1cnn2ncc(-c3ccnc(NCCCN4CCOCC4)n3)c2c1 | 0.5% | 2.64% | 3.12% | 2.79% | 3.09% | 1.04% | -1.51% | 0.23% | -0.49% | 2.69% | 1.75% | 3.17% | 1.35% | 3.48% | 2.63% | 1.71% | -0.63% | -5.16% | 8.22% | 2.65%
CC(C)c1ccc(-c2cc(-c3c[nH]nc3-c3ccccn3)ccn2)cc1 | 1.09% | 2.3% | 2.11% | 4.71% | 6.64% | 0.85% | -0.32% | 0.23% | 0.19% | 0.99% | 2.9% | 0.33% | 2.07% | 0.32% | 1.76% | 2.1% | 2.05% | 0.66% | 11.3% | 1.03%
